Screening data (PubChem)
Compounds with a hit are over-represented: about 15% of the library has one in this group of screens.
Pf growth 96h – inhibits malaria parasite growth, 96 h; AID 504834; Potency, µM (doses to about 28.7 µM), actives largely listed as inhibitors; P. falciparum luciferase reporter growth, 96 h; 320,000 compounds, 6.9% hits
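Plates of compound plus infected erythrocytes (2% hematocrit, 0.05% parasitemia final) incubate 96 hours, 37 C, 5% CO2. Detection reagent added; reduced luminescence from the parasites' luciferase reporter flags inhibition.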
HCV inh – blocks hepatitis C virus; Potency, µM (titrated, usually from 41.8 µM), hits mostly inhibitors; Huh7.5.1 HCVcc-Cre infection, luciferase reporter, 44 h; 340,000 compounds, 3.4% hits
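Reporter virus HCVcc-Cre (~0.5 moi) infects cells exposed to compound; seeding density 1,000 cells/well with 4 h settling beforehand. Luminescence, 15 sec read, taken 44 h post-infection following a 15 min RT substrate incubation.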
HCMV inh – inhibitors of human cytomegalovirus | HFF cells, HCMV-luciferase reporter, 72 h; hits give low values | 410,000 compounds, 4.5% hits | AID 1259415 | activity change, negative = inhibition, % at 57.5 µM; in the data active = activity change below about -60%; inconclusive = no clear call, values can overlap the other calls; inactive = above about -39%
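Cell-based, HFFs, 1000 cells/well, 16 h 37C; cpds in DMSO + HCMV-luc, MOI 1 PFU/cell; 72 h 37C; OneGlo luminescence after 5 min RT; norm. to buffer vs Salinomycin 10uM.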
Pf growth 48h – P. falciparum growth inhibition at 48 hours (one generation); 310,000 compounds, 5.9% hits; AID 504832; P. falciparum luciferase growth in erythrocytes, 48 h; Potency, µM (titrated, usually from 28.7 µM), usual class: inhibitors
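Erythrocytes infected with P. falciparum carrying an integrated firefly luciferase reporter (2% hematocrit, 0.1% parasitemia final) were exposed to compounds in RPMI 1640 with 0.5% Albumax at 37 C, 5% CO2. Growth inhibition was scored as reduced luminescence.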
Sm TGR inh – blocks Schistosoma mansoni thioredoxin glutathione reductase; purified TGR, DTNB reduction, TNB absorbance 405 nm; Potency, µM (top dose mostly 114 µM), most hits filed as inhibitors; 360,000 compounds, 3% hits; also: nearly all actives have a fitted effect of over 60% in size
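First, TGR (20 nM dispensed) and NADPH were mixed with compound. Second, a 15 min room-temperature incubation followed. Third, further NADPH and then DTNB were added to start the reaction. Finally, TNB absorbance was monitored kinetically.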
SARS PLP yeast – blocks SARS-CoV papain-like protease in a yeast assay | S. cerevisiae expressing SARS-CoV PLpro, growth rescue | Potency, µM (top dose mostly 32.9 µM), usual class: activators | 330,000 compounds, 0.19% hits | AID 485353; calls by dose curve; also: nearly all actives have a fitted effect of over 55% in size
Numbers stand for hits; . = inactive; ? = inconclusive; / = no result given; ! = a repeat was not active; [ ] = another dose, or the depositor's remark. Unless noted, calls follow the shape of the dose curve; as a rule, active = well fitted curve in the direction sought with a large enough effect; inconclusive = small, poorly fitted or top-dose-only effect, or another doubt; inactive = no such curve, though single readings can be large; an effect the other way counts as inactive or inconclusive.

SMILES	Pf growth 96h	HCV inh	HCMV inh	Pf growth 48h	Sm TGR inh	SARS PLP yeast
COCCNC(=O)C1CCCN(C(=O)c2cccnc2Oc2ccccc2)CC1 (stereo not drawn)	/	/	.	/	/	/
C=CCn1c(SCc2ccc(C#N)cc2)nnc1-c1ccc(C)cc1	12µM	.	?	?	.	.
COc1ccc(Br)c(C(=O)NCC2CCCCC2)c1	.	.	.	.	.	.
O=[N+]([O-])c1cccc(COc2cccc(CN3CCCCC3)c2)c1	/	.[8.37 µM]	.	/	/	/
N=c1c2c(-c3ccccc3)c(-c3ccccc3)n(Cc3ccco3)c2ncn1CCCO	13µM	.	.	?	28µM	.
Cc1ccc(NC2CCCN(C(=O)CSc3ccncc3)C2)cc1C (stereo not drawn)	13µM	.	.	.	.	.
Oc1ccc(Cl)cc1-c1cc(-c2ccccc2Cl)[nH]n1	.	13µM	.	9.3µM	.	.
Cc1noc(C)c1C(=O)NCc1ccco1	/	.	.	.	.	.
Cc1nn(CC(=O)NCCCN2CCCC2=O)c(C)c1[N+](=O)[O-]	/	.	.	/	/	.
CSCCC(NC(=O)c1ccccc1Br)C(=O)NCC(c1ccco1)N1CCCCC1 (stereo not drawn)	9.3µM	.	.	?	.	.
Cc1cc(C)c2nc(N(CCCN(C)C)C(=O)c3ccc(S(=O)(=O)N4CC(C)OC(C)C4)cc3)sc2c1 (stereo not drawn)	?	?	.	?	.	.
CCN(CC)CCn1c(=N)n(CC(=O)c2ccc(C)cc2)c2ccccc21	.	?	.	4.7µM	.	.
O=C1C2ON(c3ccccc3)C(c3ccccn3)C2C(=O)N1c1ccc(Br)cc1 (stereo not drawn)	/	.	.	.	.	.
CCCCCC(C)N (stereo not drawn)	12µM	/	/	?	/	/
Cc1ccc(Cl)cc1N1CCN(C(=O)CCCCCn2c(=O)[nH]c3ccccc3c2=O)CC1	/	/	.	/	.	/
O=C(CCN1Cc2ccccc2C1)c1ccc2c(c1)OCCO2	/	.	.	?	0.89µM	.
Oc1ccc2ccccc2c1C=NC1CCCCC1	?	.	.	?	40µM	.
COc1ccc(N2CCN(C(=O)C(=O)c3cn(CC(=O)N4CCCC4)c4ccccc34)CC2)cc1	/	/	.	/	/	/
COc1cc(/C=C/C(=O)N(C)CC(=O)Nc2ccccc2Br)cc2c1OCCO2	?	?	.	8.28µM	.	.
CCOC(=O)COc1ccc(C)cc1C(=O)c1ccn2nc(-c3ccc(Cl)cc3)cc2n1	/	/	.	/	.	/
Cc1ccc2nc(NC(=O)c3ccc(S(=O)(=O)N4CCCc5ccccc54)cc3)sc2c1	?	?	-90!	?	.	.
COCCCNCCCCOc1c(Cl)cc(C)cc1Br	.	?	.	.	.	.
CCCC(=O)C1=C(O)C(C(=O)OC)C(C)(C)CC1=Nc1ccccc1 (stereo not drawn)	.	.	.	4.1µM	.	.
COC(=O)c1c(NC(=O)CSc2nnc(C)c(=O)[nH]2)sc(C)c1C	.	.	.	.	.	.
COc1cc(OC)c(C(=O)N(CCc2ccccc2)Cc2ccccc2)cc1OC	?	.	.	?	.	.
SMILES	Pf growth 96h	HCV inh	HCMV inh	Pf growth 48h	Sm TGR inh	SARS PLP yeast
COC(=O)c1ccccc1NC1CC(=O)N(c2c(C)cccc2C)C1=O (stereo not drawn)	/	.	.	.	7.1µM	.
C#Cc1ccc(NC(=O)C2(C)CCN2C(=O)Cc2ccc(C(C)(C)C)cc2)cc1 (stereo not drawn)	/	/	-83	/	/	/
CC(=O)N1CCCc2cc(S(=O)(=O)N(C)CC(=O)Nc3cccc(C)c3C)ccc21	/	/	.	/	.	/
O=C(Nc1sccc1C(=O)N1CCOCC1)c1cccnc1	3.3µM	.	.	.	.	.
CC(=O)c1ccc(NC(=O)CN2C(=O)NC3(CCc4ccccc43)C2=O)cc1 (stereo not drawn)	/	.	.	/	/	.
Cc1ccc(NC(=O)c2ccc(NCCN)c([N+](=O)[O-])c2)cc1	?	.	.	?	.	.
COc1ccc(-n2c(COc3ccccc3)n[nH]c2=S)cc1	?	.	.	.	.	.
O=C(c1ccc(Cn2c(=S)[nH]c3ccccc3c2=O)cc1)N1CCN(c2ccccn2)CC1	?	11µM	-65	?	.	.
CC/C(=N\NC(=O)c1ccc2c(c1)OCO2)C12CC3CC(CC(C3)C1)C2	/	.	.	.	.	.
Cc1cccc(NC(=S)N2CCC(N(C)CC3CCCO3)CC2)c1 (stereo not drawn)	?	.	.	.	?	.
COc1ccc(CCNC(=O)C(=O)NCC2CCCO2)cc1 (stereo not drawn)	4.1µM	.	.	.	.	.
Cc1ccc2oc(-c3ccc(Cl)c(NC(=O)c4ccc(-c5ccccc5[N+](=O)[O-])o4)c3)nc2c1	/	/	.	/	.	/
O=C(C=Cc1cccs1)c1ccc(Cl)s1	/	.	.	/	/	/
COc1nc(-c2ccncc2)nc2ccccc12	?	?	.	?	.	.
COc1ccc(CNC(=O)c2cc3ccccc3oc2=O)cc1	.	.	.	.	.	.
Oc1ccc(Cl)cc1-c1cc(-c2cccc(Br)c2)n[nH]1	/	11µM	-93	2.9µM	.	.
O=C(CC(=O)NCc1ccc(Cl)cc1)NCc1ccccc1	.	.	.	.	.	.
COc1ccccc1C(CC(=O)Nc1nccs1)c1ccco1 (stereo not drawn)	6.57µM	.	.	2.94µM	50.1µM	.
Cc1cc2ccccn2c1C(=O)c1ccc(S(=O)(=O)N(C)C)cc1	.	?	-65.7	.	.	.
Cc1ccc(N(CC2=NCCN2)c2cccc(O)c2)cc1	.	?	-66!	?	.	.
CCCOc1ccc(N2C(=O)CC(N(Cc3ccccc3)N=O)C2=O)cc1 (stereo not drawn)	.	.	.	.	.	.
O=C(CCc1nnc2n(Cc3ccc(F)cc3)c(=O)c3ccccc3n12)N1CCN(c2ccccn2)CC1	.	14µM	.	?	.	.
O=C(Nc1nnc(S(=O)(=O)N2CCCC2)s1)c1ccc(F)cc1	/	/	.	/	.	/
